Data on 14 molecules can be found in PubChem BioAssay.

Experiment [1] can be described thus: inhibitors of TNFa-induced NFkB p65 translocation, primary screen, imaging, HUVEC, MLSMR starter and 10KST1 sets (AID 438;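 active = inhibition above 20% together with a positive visual image hit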;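 also: compound added about 3h40 before a 20 min TNFalpha stimulation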;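 as to inhibition: signal is the nuclear over cytoplasmic p65 intensity ratio per well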). As to conditions: HUVEC TNFa-induced p65 nuclear translocation; cell count: measured here: nuclei count (cytotoxicity indicator), at 2.08 µM; inhibition: at 2 µM, stronger effect = higher value, 0% TNFa-plus-vehicle, 100% no-TNFa wells.
Experiment [2] is described as follows: reduction of polyQ htt aggregates in cells – imaging, exon1htt(103Q)mCFP cells, high-content imaging, primary screen (AID 483;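 active = visual image review flags a hit and inhibition of aggregation exceeds 20%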;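 also: compound exposure lasted 3 days before fixation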;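 as to nuclei count: percent of the per-plate median nuclei count of sample wells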). The following applies: exon1htt(103Q)mCFP cell line, aggregate imaging, at 2 µM; inhibition of aggregation: stronger effect = higher value; nuclei count: measured here: cell count, toxicity.
Experiment [3] in a line: endothelial E-selectin expression blockers – imaging, HUVEC, immunofluorescence, MLSMR starter and 10KST1 sets, primary screen (AID 487;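 active = visually confirmed hit in the image check and inhibition above 20%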;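 as to inhibition: signal is fraction of cell area covered by stained E-selectin grains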;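 as to nuclei count: 100% = median nuclei count of all wells on the same plate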). As to conditions: HUVEC TNFalpha-induced E-selectin immunofluorescence imaging, at 2 µM; inhibition: stronger effect = higher value; nuclei count: measured here: cell number, toxicity.
Experiment [4] concerns the target Voltage-gated potassium channel subunit beta-2 (Rattus norvegicus) (UniProt P62483). In words: inhibitors of rat Kvbeta2 reductase activity – biochemical, NADPH fluorescence, primary screen (AID 622;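 active = fluorescence slope higher than the sample average by over 3 SD, cut at about -0.22 in these data, passing the limit was not always enough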;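 also: slope of raw intensity against log time taken from 70 to 1610 s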). As to conditions: recombinant KvBeta, 4-cyanobenzaldehyde reduction, at 10 µM, stronger effect = higher value.
Experiment [5] shares this target. In words: enhancers of rat Kvbeta2 NADPH turnover – biochemical, NADPH fluorescence, primary screen (AID 623).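 Also: fluorescence intensity change per second fitted from 20 to 320 s.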 As to conditions: Recombinant KvBeta, NADPH fluorescence decrease slope, 10 min; at 10 µM; stronger effect = lower value.
The target in experiment [6] is Alpha-2C adrenergic receptor (Homo sapiens) (UniProt P18825). In words: compounds altering alpha2C-coupled GIRK flux – cell-based, HEK293 alpha2C/GIRK1/2, thallium flux, primary screen (AID 624;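 active = fluorescence slope after compound addition differing from the mean of all screened samples at 99.7% confidence, in either direction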;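 also: slope of fluorescence ratio to pre-addition baseline per second over 15 to 24 s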). The following applies: thallium flux BTC fluorescence, at 10 µM, actives lie on both sides.
Sequence of Alpha-2C adrenergic receptor (Homo sapiens) (P18825 whole entry, looked up): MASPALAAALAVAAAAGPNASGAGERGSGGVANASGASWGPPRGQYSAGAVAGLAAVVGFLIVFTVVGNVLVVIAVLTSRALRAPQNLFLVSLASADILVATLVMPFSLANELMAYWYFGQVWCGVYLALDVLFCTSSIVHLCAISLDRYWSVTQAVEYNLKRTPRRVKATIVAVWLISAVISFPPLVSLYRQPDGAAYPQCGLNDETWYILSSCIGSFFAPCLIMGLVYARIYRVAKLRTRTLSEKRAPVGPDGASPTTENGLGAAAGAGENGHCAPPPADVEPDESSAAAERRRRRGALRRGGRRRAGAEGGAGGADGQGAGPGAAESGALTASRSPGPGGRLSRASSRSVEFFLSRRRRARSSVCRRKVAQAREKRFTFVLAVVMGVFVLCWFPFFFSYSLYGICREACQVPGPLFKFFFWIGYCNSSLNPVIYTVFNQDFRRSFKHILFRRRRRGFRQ
Experiment [7] is described as follows: blockers of RIG-like receptor reporter activation – cell-based, Sendai virus stimulus, luciferase, 10K MLSCN set, TLR/RLR signaling modifier project, primary screen (AID 602276;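 active = inhibition at or above 50% at 10 µM; inactive = inhibition below 50%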;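 also: firefly luciferase from ISG56 promoter only with Renilla not read in this screen; 0% = Sendai virus plus DMSO and 100% = medium plus DMSO without virus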). The following applies: HEK293 RL24 IRF3 luciferase reporter, at 10 µM, stronger effect = higher value.
Experiment [8] is described as follows: TLR3 IRF3 reporter activation blockers – cell-based, poly I:C stimulus, luciferase, 10K MLSCN set, primary screen (AID 602277;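 active = inhibition of the reporter signal at or above 50%; inactive = inhibition below 50%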). The following applies: HEK293-TLR3 RL24 IRF3 luciferase reporter, at 10 µM, stronger effect = higher value.

Each structure is given as a SMILES string. Calls of active or inactive are those of the source.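 The calls were made as follows, unless noted: active = NADPH fluorescence slope more negative than the mean of all samples by about 3 SD, 99.7% confidence; inactive = the rest.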

Sequence of Voltage-gated potassium channel subunit beta-2 (Rattus norvegicus) (P62483 whole entry, looked up): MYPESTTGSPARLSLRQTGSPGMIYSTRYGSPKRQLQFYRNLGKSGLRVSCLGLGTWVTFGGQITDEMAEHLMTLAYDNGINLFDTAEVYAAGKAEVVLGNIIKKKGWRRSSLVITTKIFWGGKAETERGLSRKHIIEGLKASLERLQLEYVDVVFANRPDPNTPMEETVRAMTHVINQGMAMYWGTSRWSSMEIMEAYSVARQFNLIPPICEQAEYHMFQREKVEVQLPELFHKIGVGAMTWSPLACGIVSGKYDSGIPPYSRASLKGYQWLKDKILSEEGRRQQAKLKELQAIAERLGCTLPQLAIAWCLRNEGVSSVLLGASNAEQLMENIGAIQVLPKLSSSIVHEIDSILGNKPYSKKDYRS

Consider `CCc1[nH]nc2c1C(c1cccc(OC(=O)N3CCOCC3)c1)C(C#N)=C(N)O2` (centres undefined), for which the cell count in experiment [1] was 393. The inhibition in experiment [1] is -20.5% (inactive); in experiment [3] it was 9.4% (inactive); in experiment [7], 20.6% (inactive); in experiment [8] it was 22.7% (inactive). For the same molecule, the inhibition of aggregation in experiment [2] is -8.9% (inactive). The nuclei count in experiment [2] stood at 98.5%; in experiment [3] it was 87.2%. The fluorescence slope in experiment [4] is -0.563 (inactive). Besides, the NADPH fluorescence slope in experiment [5] was -2e-05 (inactive). Besides, in experiment [6], the slope was 0.00573 (inactive).
For `COC(=O)C1=C(C)Nc2nnnn2C1c1cccs1` (centres undefined), the cell count in experiment [1] came to 536. For the same molecule, the inhibition in experiment [1] was -8.8% (inactive); in experiment [3] it was -19.9% (inactive); in experiment [7], 4.45% (inactive); in experiment [8], 20.5% (inactive). Further, the inhibition of aggregation in experiment [2] was -0.9% (inactive). For the same molecule, the figures for the nuclei count in experiment [2] and in experiment [3] were 107% and 62.5%, respectively. In addition, the fluorescence slope in experiment [4] is -0.599 (inactive). Further, the NADPH fluorescence slope in experiment [5] is -6.8e-05 (inactive). Besides, the slope in experiment [6] was 0.0058 (inactive).
Regarding `Cc1ccc2cccc(SCC(=O)N3CCOCC3)c2n1`, in experiment [1], the cell count was 286. The inhibition in experiment [1] is -6.7% (inactive); in experiment [3], -45.8% (inactive); in experiment [7], 6.65% (inactive); in experiment [8] it was 31.6% (inactive). In experiment [2], the inhibition of aggregation was 28% (inactive). Moreover, the results for the nuclei count in experiment [2] and in experiment [3] were 72.7% and 105%, respectively. The fluorescence slope in experiment [4] is -0.327 (inactive). Besides, the NADPH fluorescence slope in experiment [5] was 7.7e-06 (inactive). Besides, the slope in experiment [6] is 0.00384 (inactive).
On to `Cn1nnnc1SCC(=O)NC1CCCCC1`, for which, in experiment [1], the cell count is 228. Also, the inhibition is 3.4% (inactive) in experiment [1], -0.8% (inactive) in experiment [3], 5.19% (inactive) in experiment [7] and 19.8% (inactive) in experiment [8]. Also, the inhibition of aggregation in experiment [2] was 20% (inactive). The values for the nuclei count in experiment [2] and in experiment [3] were 84.3% and 79.2%, respectively. For the same molecule, the fluorescence slope in experiment [4] was -0.432 (inactive). Moreover, the NADPH fluorescence slope in experiment [5] is 4.4e-07 (inactive). Further, the slope in experiment [6] was 0.00705 (inactive).
Regarding `O=C1CC(C(=O)Nc2ccc(Br)cc2)C2(CCCC2)O1` (centres undefined), the cell count in experiment [1] was 630. The inhibition is -4.1% (inactive) in experiment [1], -70% (inactive) in experiment [3], 16.6% (inactive) in experiment [7] and 11.8% (inactive) in experiment [8]. The inhibition of aggregation in experiment [2] was -3.7% (inactive). For the same molecule, the nuclei count in experiment [2] turned out to be 102%; in experiment [3] it was 98.1%. In addition, the fluorescence slope in experiment [4] was -0.406 (inactive). The NADPH fluorescence slope in experiment [5] was -3e-05 (inactive). The slope in experiment [6] is 0.00668 (inactive).
Turning to `O=C(CSc1ncnc2c1cnn2-c1ccccc1)Nc1ccccc1`, the cell count in experiment [1] is 316. Moreover, the inhibition in experiment [1] was 2.4% (inactive); in experiment [3], -42% (inactive); in experiment [7], 13.5% (inactive); in experiment [8], 23.8% (inactive). In addition, in experiment [2], the inhibition of aggregation is 8.4% (inactive). Also, the nuclei count worked out at 106% in experiment [2] and 115% in experiment [3]. Also, the fluorescence slope in experiment [4] was -0.493 (inactive). Further, in experiment [5], the NADPH fluorescence slope was -1.4e-05 (inactive). For the same molecule, the slope in experiment [6] is 0.00569 (inactive).
For the molecule `COc1ccc(-n2c(Cc3cccn3C)nnc2SCC(=O)NCC2CCCO2)cc1` (centres undefined), the cell count in experiment [1] was 846. The inhibition was 1.8% (inactive) in experiment [1], -182% (inactive) in experiment [3], 8.65% (inactive) in experiment [7] and 32% (inactive) in experiment [8]. In addition, in experiment [2], the inhibition of aggregation is 21.3% (inactive). Besides, the results for the nuclei count in experiment [2] and in experiment [3] were 103% and 130%, respectively. The fluorescence slope in experiment [4] is -0.56 (inactive). Besides, the NADPH fluorescence slope in experiment [5] is -3.5e-05 (inactive). Also, the slope in experiment [6] is 0.00701 (inactive).
For `COc1ccc(NC(=O)c2cc(C)on2)cc1OC`, the cell count in experiment [1] stood at 377. For the same molecule, the inhibition in experiment [1] is 3.7% (inactive); in experiment [3] it was 22.1% (inactive); in experiment [7], 6.93% (inactive); in experiment [8] it was -8.62% (inactive). Besides, the inhibition of aggregation in experiment [2] was -26.4% (inactive). In addition, the nuclei count in experiment [2] came to 111%; in experiment [3], 106%. Besides, in experiment [4], the fluorescence slope is -0.624 (inactive). For the same molecule, in experiment [5], the NADPH fluorescence slope is -3.2e-06 (inactive). Also, in experiment [6], the slope was 0.00386 (inactive).
Regarding `COc1ccc(Cc2nc(-c3ccc(NC(=O)c4cccnc4)cc3)no2)cc1`, the cell count in experiment [1] was determined as 609. For the same molecule, the inhibition in experiment [1] is 9.6% (inactive); in experiment [3], -45.6% (inactive); in experiment [7], -8.06% (inactive); in experiment [8], -67.3% (inactive). Besides, the inhibition of aggregation in experiment [2] was 23.4% (inactive). Also, the nuclei count in experiment [2] was 121%; in experiment [3], 96.3%. The fluorescence slope in experiment [4] was -0.6 (inactive). In experiment [5], the NADPH fluorescence slope is -5e-05 (inactive). In addition, the slope in experiment [6] is 0.0059 (inactive).
With `Cn1cccc1Cc1nnc(SCC(=O)Nc2ccccc2F)n1-c1ccc(F)cc1`, in experiment [1], the cell count amounted to 878. Further, the inhibition is -2.3% (inactive) in experiment [1], -44.3% (inactive) in experiment [3], 5.41% (inactive) in experiment [7] and 24.9% (inactive) in experiment [8]. Further, the inhibition of aggregation in experiment [2] is -8.8% (inactive). For the same molecule, the values for the nuclei count in experiment [2] and in experiment [3] were 108% and 113%, respectively. Moreover, in experiment [4], the fluorescence slope is -0.561 (inactive). Moreover, the NADPH fluorescence slope in experiment [5] was -8.8e-05 (inactive). Further, the slope in experiment [6] was 0.00608 (inactive).
As to `CCOC(=O)c1ccc(NS(=O)(=O)c2cccc3nsnc23)cc1`, the cell count in experiment [1] is 387. Moreover, the inhibition was -6.2% (inactive) in experiment [1], -63.9% (inactive) in experiment [3], -5.26% (inactive) in experiment [7] and 0.648% (inactive) in experiment [8]. For the same molecule, the inhibition of aggregation in experiment [2] was 18.9% (inactive). Moreover, the nuclei count in experiment [2] was determined as 83.1%; in experiment [3], 104%. For the same molecule, the fluorescence slope in experiment [4] was -0.409 (inactive). Also, in experiment [5], the NADPH fluorescence slope was 4.3e-05 (inactive). The slope in experiment [6] was 0.00792 (inactive).
As for `O=C(C1CCCN(S(=O)(=O)c2cnc[nH]2)C1)N1CC(=O)N(CCc2ccccc2)C(=O)C1` (centres undefined), in experiment [1], the cell count was determined as 545. The inhibition in experiment [1] was 3.4% (inactive); in experiment [3], -124% (inactive); in experiment [7], 9.42% (inactive); in experiment [8], 20.7% (inactive). For the same molecule, in experiment [2], the inhibition of aggregation is -13.8% (inactive). In addition, the results for the nuclei count in experiment [2] and in experiment [3] were 109% and 147%, respectively. Moreover, the fluorescence slope in experiment [4] was -0.573 (inactive). Moreover, in experiment [5], the NADPH fluorescence slope is 8.9e-06 (inactive). For the same molecule, the slope in experiment [6] is 0.0066 (inactive).
Regarding `CCOC(=O)N1CCN(c2c(NCCN(C)Cc3ccccc3)c(=O)c2=O)CC1`, the cell count in experiment [1] was 578. Moreover, the inhibition in experiment [1] is -2% (inactive); in experiment [3] it was -62.3% (inactive); in experiment [7], 1.64% (inactive); in experiment [8], 6.95% (inactive). Moreover, the inhibition of aggregation in experiment [2] is 9.3% (inactive). The nuclei count came out at 105% in experiment [2] and 124% in experiment [3]. In experiment [4], the fluorescence slope was -0.492 (inactive). Moreover, in experiment [5], the NADPH fluorescence slope is -1.8e-05 (inactive). For the same molecule, in experiment [6], the slope is 0.00728 (inactive).
In the case of `COc1ccc2oc(=O)c(C(=O)N3CCN(c4ccccc4F)CC3)cc2c1`, the cell count in experiment [1] was determined as 365. Besides, the inhibition is -0.4% (inactive) in experiment [1], -15.2% (inactive) in experiment [3], 16.3% (inactive) in experiment [7] and 21.2% (inactive) in experiment [8]. Also, the inhibition of aggregation in experiment [2] is -3.7% (inactive). The nuclei count in experiment [2] stood at 95.9%; in experiment [3] it was 109%. Moreover, the fluorescence slope in experiment [4] is -0.335 (inactive). For the same molecule, in experiment [5], the NADPH fluorescence slope is 2.4e-05 (inactive). For the same molecule, the slope in experiment [6] was 0.00535 (inactive).
